# Laboratory results: PubChem BioAssay AID1159580 (chemical genetic matrix, 2015)
# Several values for one entry are separate records, joined by “and”; a condition that tells them apart may be missing. Identical values can stand only once. Out of some 5,500 compounds screened, about 2,000 (36%) were called active. About 18% were inconclusive and are not listed. Cut-off read from the data, not from the text of the source: active = normalized growth mostly below about 0.91 (no sharp cut-off); inconclusive = no clear call, values can overlap the other calls; inactive = mostly above about 0.92. This is one part of the list.
# Assay: chemical genetic growth profiling, strain panel (AID 1159580);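 note: tested at 20 µM; growth read once vehicle control cultures reached saturation at 30 °C; 1 = growth at the plate median or of vehicle wells; lower values mean less growth of the strain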
# Settings: S. cerevisiae deletion strains, growth OD
smiles,measurement,setting,value
O=C(OC[C@H]1O[C@H](OC(=O)c2cc(O)c(O)c(OC(=O)c3cc(O)c(O)c(O)c3)c2)[C@H](OC(=O)c2cc(O)c(O)c(OC(=O)c3cc(O)c(O)c(O)c3)c2)[C@@H](OC(=O)c2cc(O)c(O)c(OC(=O)c3cc(O)c(O)c(O)c3)c2)[C@@H]1OC(=O)c1cc(O)c(O)c(OC(=O)c2cc(O)c(O)c(O)c2)c1)c1cc(O)c(O)c(OC(=O)c2cc(O)c(O)c(O)c2)c1,normalized growth,"locus YAL013W, strain DEP1, stronger effect = lower value",0.088 (active)
same,normalized growth,"locus YAL021C, strain ccr4, stronger effect = lower value",0.273 (active)
same,normalized growth,"locus YAL026C, strain drs2, stronger effect = lower value",0.572 (active)
same,normalized growth,"locus YAL030W, strain snc1, stronger effect = lower value",0.889 (active)
same,normalized growth,"locus YBL061C, strain skt5, stronger effect = lower value",0.68 (active)
same,normalized growth,"locus YBR009C, strain hhf1, stronger effect = lower value",0.788 (active)
same,normalized growth,"locus YBR021W, strain FUR4, stronger effect = lower value",0.148 (active)
same,normalized growth,"locus YBR023C, strain chs3, stronger effect = lower value",0.537 (active)
same,normalized growth,"locus YBR171W, strain sec66, stronger effect = lower value",0.931 (inactive)
same,normalized growth,"locus YBR229C, strain ROT2, stronger effect = lower value",0.0601 (active)
same,normalized growth,"locus YBR231C, strain swc5, stronger effect = lower value",0.581 (active)
same,normalized growth,"locus YBR279W, strain paf1, stronger effect = lower value",0.686 (active)
same,normalized growth,"locus YCL011C, strain gbp2, stronger effect = lower value",0.782 (active)
same,normalized growth,"locus YCL016C, strain dcc1, stronger effect = lower value",0.735 (active)
same,normalized growth,"locus YCL029C, strain bik1, stronger effect = lower value",0.0912 (active)
same,normalized growth,"locus YCL061C, strain MRC1, stronger effect = lower value",0.759 (active)
same,normalized growth,"locus YCL069W, strain vba3, stronger effect = lower value",0.8 (active)
same,normalized growth,"locus YCR088W, strain abp1, stronger effect = lower value",0.834 (active)
same,normalized growth,"locus YDL005C, strain med2, stronger effect = lower value",1.02 (inactive)
same,normalized growth,"locus YDL035C, strain GPR1, stronger effect = lower value",0.0826 (active)
same,normalized growth,"locus YDL040C, strain nat1, stronger effect = lower value",0.824 (active)
same,normalized growth,"locus YDL074C, strain BRE1, stronger effect = lower value",0.148 (active)
same,normalized growth,"locus YDL101C, strain DUN1, stronger effect = lower value",0.0829 (active)
same,normalized growth,"locus YDL134C, strain PPH21, stronger effect = lower value",0.0788 (active)
same,normalized growth,"locus YDL185W, strain tfp1, stronger effect = lower value",0.0903 (active)
same,normalized growth,"locus YDL192W, strain arf1, stronger effect = lower value",0.0892 (active)
same,normalized growth,"locus YDR001C, strain nth1, stronger effect = lower value",0.998 (inactive)
same,normalized growth,"locus YDR069C, strain doa4, stronger effect = lower value",0.524 (active)
same,normalized growth,"locus YDR101C, strain arx1, stronger effect = lower value",0.0922 (active)
same,normalized growth,"locus YDR137W, strain rgp1, stronger effect = lower value",0.327 (active)
same,normalized growth,"locus YDR150W, strain NUM1, stronger effect = lower value",0.0891 (active)
same,normalized growth,"locus YDR159W, strain sac3, stronger effect = lower value",0.66 (active)
same,normalized growth,"locus YDR162C, strain NBP2, stronger effect = lower value",0.079 (active)
same,normalized growth,"locus YDR195W, strain ref2",0.839 (active)
same,normalized growth,"locus YDR297W, strain sur2, stronger effect = lower value",0.823 (active)
same,normalized growth,"locus YDR318W, strain mcm21, stronger effect = lower value",0.0987 (active)
same,normalized growth,"locus YDR334W, strain swr1, stronger effect = lower value",0.632 (active)
same,normalized growth,"locus YDR335W, strain msn5, stronger effect = lower value",0.747 (active)
same,normalized growth,"locus YDR388W, stronger effect = lower value",0.0902 (active)
same,normalized growth,"locus YDR392W, strain spt3, stronger effect = lower value",0.742 (inactive)
same,normalized growth,"locus YDR502C, strain sam2, stronger effect = lower value",0.101 (active)
same,normalized growth,"locus YEL003W, strain gim4, stronger effect = lower value",0.748 (active)
same,normalized growth,"locus YEL037C, strain rad23, stronger effect = lower value",0.771 (active)
same,normalized growth,"locus YEL061C, strain CIN8 (second series), stronger effect = lower value",0.926 (inactive)
same,normalized growth,"locus YEL061C, strain CIN8, stronger effect = lower value",0.0806 (active)
same,normalized growth,"locus YER015W, strain faa2, stronger effect = lower value",0.531 (active)
same,normalized growth,"locus YER016W, strain bim1, stronger effect = lower value",0.8 (active)
same,normalized growth,"locus YER110C, stronger effect = lower value",0.111 (active)
same,normalized growth,"locus YER111C, strain swi4, stronger effect = lower value",0.404 (active)
same,normalized growth,"locus YER155C, strain BEM2 (second series), stronger effect = lower value",0.99 (inactive)
same,normalized growth,"locus YER155C, strain BEM2, stronger effect = lower value",0.112 (active)
same,normalized growth,"locus YER167W, strain BCK2, stronger effect = lower value",0.0894 (active)
same,normalized growth,"locus YFR010W, strain ubp6, stronger effect = lower value",0.701 (active)
same,normalized growth,"locus YGL078C, strain dbp3, stronger effect = lower value",0.0891 (active)
same,normalized growth,"locus YGL086W, strain mad1, stronger effect = lower value",0.0871 (active)
same,normalized growth,"locus YGL167C, strain pmr1, stronger effect = lower value",0.724 (active)
same,normalized growth,"locus YGL173C, strain kem1, stronger effect = lower value",0.54 (active)
same,normalized growth,"locus YGL227W, strain vid30, stronger effect = lower value",1 (inactive)
same,normalized growth,"locus YGL240W, strain doc1, stronger effect = lower value",0.979 (inactive)
same,normalized growth,"locus YGL248W, strain PDE1, stronger effect = lower value",0.0713 (active)
same,normalized growth,"locus YGL253W, strain hxk2, stronger effect = lower value",0.796 (active)
same,normalized growth,"locus YGR078C, strain PAC10, stronger effect = lower value",0.084 (active)
same,normalized growth,"locus YGR135W, strain pre9, stronger effect = lower value",0.0994 (active)
same,normalized growth,"locus YGR229C, strain SMI1, stronger effect = lower value",0.102 (active)
same,normalized growth,"locus YGR252W, strain gcn5, stronger effect = lower value",0.231 (active)
same,normalized growth,"locus YHR013C, strain ard1, stronger effect = lower value",0.597 (active)
same,normalized growth,"locus YHR027C, strain rpn1, stronger effect = lower value",0.455 (active)
same,normalized growth,"locus YHR030C, strain SLT2, stronger effect = lower value",0.0838 (active) and 1.05 (inactive)
same,normalized growth,"locus YHR079C, strain IRE1 (second series), stronger effect = lower value",0.0958 (active)
same,normalized growth,"locus YHR079C, strain IRE1, stronger effect = lower value",1.05 (inactive)
same,normalized growth,"locus YHR094C, strain hxt1, stronger effect = lower value",0.0909 (active)
same,normalized growth,"locus YHR129C, strain ARP1, stronger effect = lower value",0.105 (active)
same,normalized growth,"locus YHR142W, strain chs7, stronger effect = lower value",0.535 (active)
same,normalized growth,"locus YHR200W, strain rpn10, stronger effect = lower value",0.0922 (active)
same,normalized growth,"locus YIL066C, strain RNR3, stronger effect = lower value",0.0729 (active)
same,normalized growth,"locus YIL073C, strain SPO22, stronger effect = lower value",0.167 (active)
same,normalized growth,"locus YIL125W, strain kgd1, stronger effect = lower value",0.0846 (active)
same,normalized growth,"locus YIR030C, strain dcg1, stronger effect = lower value",0.0869 (active)
same,normalized growth,"locus YJL092W, strain hpr5, stronger effect = lower value",0.866 (active)
same,normalized growth,"locus YJL095W, strain BCK1 (second series), stronger effect = lower value",0.789 (active)
same,normalized growth,"locus YJL095W, strain BCK1, stronger effect = lower value",0.0975 (active) and 1.03 (inactive)
same,normalized growth,"locus YJL115W, strain asf1, stronger effect = lower value",0.979 (inactive)
same,normalized growth,"locus YJL129C, strain trk1, stronger effect = lower value",0.872 (inactive)
same,normalized growth,"locus YJL134W, strain LCB3, stronger effect = lower value",0.0741 (active)
same,normalized growth,"locus YJL154C, strain vps35, stronger effect = lower value",0.965 (inactive)
same,normalized growth,"locus YJL164C, strain tpk1, stronger effect = lower value",0.781 (active)
same,normalized growth,"locus YJL166W, strain qcr8, stronger effect = lower value",0.839 (active)
same,normalized growth,"locus YJL168C, strain set2, stronger effect = lower value",0.087 (active)
same,normalized growth,"locus YJL187C, strain SWE1 (second series), stronger effect = lower value",0.0725 (active)
same,normalized growth,"locus YJR043C, strain POL32, stronger effect = lower value",0.101 (active)
same,normalized growth,"locus YJR066W, strain TOR1, stronger effect = lower value",0.967 (inactive)
